# In PubChem BioAssay AID651956 (Broad Institute, 2012):
# Entries with a potency or affinity are not part of this list. Results filed as inconclusive are left out. Active and inactive are the calls of the source.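 Rule for the calls: active = in every test run, a fitted half-maximal concentration for signal decrease at or below twice the highest tested concentration; inconclusive = runs disagree, flat 30 to 70% decrease, or poor fit; inactive = the rest.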
# Assay: activation of miR-122 Renilla sensor silencing – cell-based, Huh7 psiCHECK-miR122, Renilla luciferase, cherry-picked, dose response (AID 651956);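 note: Renilla luciferase from a miR-122 sensor reporter so lower signal means miR-122 activation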
# Details: Huh7 psiCHECK-miR122 Renilla luciferase reporter, 48 h; series mostly up to 35 µM
row,SMILES,outcome
1,Oc1ccc(/C=N/Nc2nccnc2Cl)c(O)c1,inactive
2,CCCNC(=O)C[C@H]1CC[C@@H]2[C@H](COc3ccc(NC(=O)c4cc(F)cc(F)c4)cc3C(=O)N2C)O1,inactive
3,Cc1ccccc1NCN1C(=O)C2C3C=CC(C3)C2C1=O (centres undefined),inactive
4,COCC(=O)NC[C@H]1[C@@H](c2ccc(C3=CCCC3)cc2)[C@@H](CO)N1C(=O)C1CC1,inactive
5,CC(=O)c1ccc(Nc2nc3ccc(C)cc3n3cnnc23)cc1,inactive
6,COCC(=O)N(C[C@H]1[C@H](c2ccccc2)[C@H](CO)N1C(=O)NC(C)C)C(C)C,inactive
7,CCCNC(=O)Nc1ccc2c(c1)C(=O)N(C)[C@@H]1CC[C@@H](CC(=O)NCC3CCCCC3)O[C@@H]1CO2,inactive
8,C/C=C/c1ccc([C@@H]2[C@H](CO)N(Cc3ccccn3)[C@H]2CNC(=O)CC)cc1,inactive
9,COCCNC(=O)C[C@@H]1CC[C@@H]2[C@H](COc3ccc(NS(=O)(=O)c4ccc(Cl)cc4)cc3C(=O)N2C)O1,inactive
10,CN1C(=O)c2cc(NC(=O)c3cccs3)ccc2OC[C@H]2O[C@@H](CC(=O)NCCN3CCCCC3)CC[C@@H]21,inactive
11,COc1ccc(C(=O)N2C[C@H]3[C@@H](c4ccccc42)[C@@H](CO)N3C(=O)Cc2ccccn2)cc1,inactive
12,Cc1ccnc(Nc2nc(-c3c(C)nc4sccn34)cs2)c1,inactive
13,O=C(c1cccc(F)c1)N1C[C@@H]2[C@H](c3ccccc31)[C@H](CO)N2C(=O)Cc1ccccc1,inactive
14,CCC(=O)N1[C@H](CN(C)C(C)=O)[C@H](c2ccc(-c3cccnc3)cc2)[C@@H]1CO,inactive
15,COc1ccc(N2CCc3c(C)nc4c(OC)cc(OC)cc4c32)c(OC)c1,inactive
16,Cc1ccc(-c2ccc3c(c2)O[C@H](CN(C)C(=O)CC2CC2)[C@H](C)CN([C@@H](C)CO)S3(=O)=O)cc1,inactive
17,CCC(=O)N1[C@H](CO)[C@@H](c2ccccc2)[C@H]1CN(C(C)C)S(C)(=O)=O,inactive
18,COc1ccc(CN2CCc3c([nH]c4ccccc34)C2)c(OC)c1C,inactive
19,CCN(C[C@H]1N[C@H](CO)[C@H]1c1ccc(-c2ccc(F)cc2)cc1)C(=O)COC,inactive
20,c1cnc(N2CCN(Cc3c[nH]c4ccccc34)CC2)nc1,inactive

row,SMILES,outcome
1,Fc1ccc(CN2CCN(c3ncnc4scc(-c5ccc(F)cc5)c34)CC2)cc1,inactive
2,CN(C)CCNc1nc2sc3c(c2c(=O)n1CCc1ccccc1)CCCCC3,inactive
3,CC(C)CC#Cc1ccc([C@H]2[C@@H](CO)N3CCCCN(S(=O)(=O)Cc4ccccc4)C[C@H]23)cc1,inactive
4,C/C=C/c1ccc([C@H]2[C@@H](CO)N[C@@H]2CN(C(=O)c2ccccc2F)C(C)C)cc1,inactive
5,C[C@@H]1CN([C@H](C)CO)S(=O)(=O)c2ccc(C3=CCCCC3)cc2O[C@@H]1CN(C)C(=O)Nc1ccc2c(c1)OCO2,inactive
6,CCCNC(=O)C[C@@H]1CC[C@@H]2[C@H](COc3ccc(NC(=O)Nc4ccccc4F)cc3C(=O)N2C)O1,inactive
7,CCC(=O)Nc1ccc2c(c1)C(=O)N(C)[C@@H]1CC[C@H](CC(=O)Nc3cccc(OC)c3)O[C@@H]1CO2,inactive
8,CCNC(=O)Nc1ccc2c(c1)C(=O)N(C)[C@H]1CC[C@H](CC(=O)NCCN3CCCC3)O[C@@H]1CO2,inactive
9,CCC(=O)N1[C@H](CO)[C@H]2c3ccccc3N(C(=O)CC(F)(F)F)C[C@H]21,inactive
10,CNC[C@H]1Oc2cc(C#CC3CCCC3)ccc2S(=O)(=O)N([C@H](C)CO)C[C@H]1C,inactive
11,CCN(C[C@H]1N[C@H](CO)[C@H]1c1ccc(C2=CCCC2)cc1)C(=O)c1cccnc1,inactive
12,CCNC(=O)CCC(=O)Nc1cc(Cl)ccc1C,inactive
13,CC(=O)Nc1ccc2c(c1)C(=O)N(C)[C@@H]1CC[C@@H](CC(=O)NCc3ccc(Cl)cc3)O[C@H]1CO2,inactive
14,CN(C(=O)C12CC3CC(CC(C3)C1)C2)C1CCS(=O)(=O)C1 (centres undefined),inactive
15,CN(C[C@H]1N[C@@H](CO)[C@H]1c1ccc(-c2cccc(F)c2)cc1)C(=O)C1CCC1,inactive
16,Cc1ccc(-n2c(Cc3ccccc3)n[nH]c2=S)cc1,inactive
17,CC(=O)N(C)C[C@@H]1[C@@H](c2ccccc2)[C@H](CO)N1C(=O)C1CCC1,inactive
18,CC(=O)N1[C@H](CO)[C@@H](c2ccccc2)[C@H]1CN(C)C(=O)CN1CCOCC1,inactive
19,COC(=O)C[C@H]1CC[C@H]2[C@H](COc3ccc(NC(=O)NC(C)C)cc3C(=O)N2C)O1,inactive
